Measurements reported in PubChem BioAssay AID623979 (Broad Institute, 2012).
Measured potencies and affinities stand elsewhere. Records with an inconclusive call do not appear. Active and inactive are the calls of the source.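 Rule for the calls: active = fitted half-maximal inhibition concentration at or below twice the top tested dose in every test run; inconclusive = runs disagree, or a weak flat response or poor fit; inactive = the rest, including flat or wrong-direction curves.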

These compounds were tested against Cyclin-dependent kinase 5 activator 1 (Homo sapiens) + Cyclin-dependent kinase 5 (Homo sapiens) (UniProt Q15078+Q00535) (assay: CDK5-p25 kinase inhibition, dose response, selectivity assay for GSK3beta inhibitor project, biochemical, microfluidic mobility shift, dry powder, set 2 (AID 623979)). Details: recombinant CDK5-p25, Caliper peptide conversion, 55 min; series mostly up to 35 µM.
Chain of Cyclin-dependent kinase 5 activator 1 (Homo sapiens) + Cyclin-dependent kinase 5 (Homo sapiens) (Q00535 whole entry, looked up): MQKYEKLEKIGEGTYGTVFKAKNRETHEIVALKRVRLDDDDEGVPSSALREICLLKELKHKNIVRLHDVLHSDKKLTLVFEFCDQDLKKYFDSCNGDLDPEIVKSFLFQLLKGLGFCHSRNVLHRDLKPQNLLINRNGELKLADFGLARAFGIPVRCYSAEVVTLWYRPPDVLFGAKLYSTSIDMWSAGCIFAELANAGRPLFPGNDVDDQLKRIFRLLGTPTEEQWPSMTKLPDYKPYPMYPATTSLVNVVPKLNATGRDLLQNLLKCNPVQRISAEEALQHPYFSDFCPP
Chain of Cyclin-dependent kinase 5 activator 1 (Homo sapiens) + Cyclin-dependent kinase 5 (Homo sapiens) (Q15078 whole entry, looked up): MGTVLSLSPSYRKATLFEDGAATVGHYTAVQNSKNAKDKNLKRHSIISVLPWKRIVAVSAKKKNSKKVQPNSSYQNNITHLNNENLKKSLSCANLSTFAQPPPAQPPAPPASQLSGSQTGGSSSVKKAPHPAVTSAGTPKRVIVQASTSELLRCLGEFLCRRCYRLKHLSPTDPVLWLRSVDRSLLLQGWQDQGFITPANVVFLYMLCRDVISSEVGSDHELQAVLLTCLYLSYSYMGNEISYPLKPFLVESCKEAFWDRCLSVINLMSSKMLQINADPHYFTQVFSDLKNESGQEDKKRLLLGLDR

outcome, inactive:
Clc1ccc(CSc2nnc(-c3ccncc3)o2)c(Cl)c1, Cc1cccc(OCC(=O)Nc2ccc3c(c2)C(=O)NC3=O)c1, COc1cc(C(=O)N2CCN(c3ccccn3)CC2)cc(OC)c1OC, Cc1ccc(S(=O)(=O)N2CCN(CC(=O)N/N=C/c3ccccn3)CC2)cc1, COC(=O)c1ccc(CSc2ccc3nnc(-c4ccc(F)cc4)n3n2)o1, Nc1nonc1-n1nnc(C(=O)N/N=C/c2c(F)cccc2Cl)c1-c1ccc2c(c1)OCO2, Nc1nc(NCC2CCCO2)nc(Nc2ccc(F)cc2)c1[N+](=O)[O-] (stereo not given), CCOc1ccccc1/C=N/NC(=O)c1nnn(-c2nonc2N)c1CN1CCCCCC1, Nc1nonc1-n1nnc(C(=O)N/N=C/c2cccc(Cl)c2)c1CN1CCCCCC1, Nc1nc(NCC2CCCO2)nc(Nc2ccc(Cl)cc2)c1[N+](=O)[O-] (stereo not given)
